The values that follow come from PubChem BioAssay (NCATS).

Molecules are shown by their SMILES. Results filed as inconclusive are left out. A number with no mark means an inactive call. The source made the active and inactive calls. The call rests on the fitted dose curve; in most records, active means well fitted inhibition curve with a large enough effect; inconclusive means small, poorly fitted or top-dose-only effect; inactive means flat fitted curve, though single readings scatter.

Assay [1] in a line: Drug repurposing screens with cells derived from glioblastoma tumor samples (AID 1345199). Further: nearly all actives have a fitted effect of over 40% in size. The following applies: GBM patient neurospheres viability, ATP luminescence, 48 h. The essentials: (§1)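 Primary testing used CD133+ neurospheres from four GBM patients, seven concentrations, 48 h exposure and ATP-based viability; confirmation added three slower-growing patient lines.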
For the next assay, the system named is astro (control astrocytes). Described as above. To be noted: viability, ATP luminescence, 48 h; series mostly up to 45.9 µM. In outline:
as §1

The mark [2] stands for this setting: at 45.9 µM (top of the series), tumour line B.
The mark [3] stands for this setting: at 45.9 µM (top of the series), tumour line D.
The mark [4] stands for this setting: at 46 µM (top of the series), tumour line A.
The mark [5] stands for this setting: at 46.1 µM (top of the series), tumour line C.
Setting [6] is: at 20 µM (top of the series), tumour line C.
[7] abbreviates: at 21.2 µM (top of the series), tumour line B.
Where [8] appears, read: at 21.2 µM (top of the series), tumour line D.
The mark [9] stands for this setting: at 21.3 µM (top of the series), tumour line A.
On the % scale 0 is the no-effect control and ±100 the full control effect; potency means the concentration at half of the fitted maximal effect.

`OC/C=C/c1ccccc1`: the activity, negative = cell killing in assay [1] (setting [2]) is -6.23%; in assay [1] (setting [3]) it was -1.36%; in assay [1] (setting [4]), -12.3%; in assay [1] (setting [5]), 8.18%. For the same compound, in the assay with astro, the Potency entry is “inactive”.
Turning to `Cn1c(O)c(N=NC(N)=S)c2ccccc21`, the activity, negative = cell killing in assay [1] (setting [2]) is -22.4%; in assay [1] (setting [3]) it was -18.5%; in assay [1] (setting [5]), -19.8%. The Potency in assay [1] (tumour line A) is 31.6 µM (active). Besides, in the assay on astro, the Potency result was “inactive”.
Turning to `C[S+](C)CCC(N)C(=O)O` (stereo not given), the activity, negative = cell killing in assay [1] (setting [2]) is -1.5%; in assay [1] (setting [3]), -4.21%; in assay [1] (setting [4]), -14.6%; in assay [1] (setting [5]) it was -27.3%. In the assay with astro, the Potency entry was “inactive”.
Consider `CC(=O)N=c1sc(S(N)(=O)=O)nn1C`, for which the activity, negative = cell killing is -7.38% in assay [1] (setting [6]), -5.71% in assay [1] (setting [7]), -24.8% in assay [1] (setting [8]) and -18.1% in assay [1] (setting [9]). In addition, the Potency result with astro was “inactive”.
As to `CNC(=O)c1c(I)c(C(=O)NCC(=O)Nc2c(I)c(C(=O)O)c(I)c(C(=O)NCCO)c2I)c(I)c(N(C)C(C)=O)c1I`, the activity, negative = cell killing in assay [1] (setting [2]) is -2.37%; in assay [1] (setting [3]) it was -21.2%; in assay [1] (setting [4]), -7.61%; in assay [1] (setting [5]), 3.32%. For the same compound, in the assay with astro, the Potency entry is “inactive”.
In the case of `CCOC(=S)SSC(=S)OCC`, the activity, negative = cell killing is -12.5% in assay [1] (setting [2]), -2.86% in assay [1] (setting [3]), -27.4% in assay [1] (setting [4]) and -5.03% in assay [1] (setting [5]). In addition, the Potency entry in the assay on astro was “inactive”.
Take `CCCc1ccc(C(=O)O)cc1`: the activity, negative = cell killing in assay [1] (setting [2]) was -12.5%; in assay [1] (setting [3]), -19.9%; in assay [1] (setting [4]), -22.4%; in assay [1] (setting [5]) it was 3.37%. The Potency entry in the assay on astro was “inactive”.
Consider `CC(C)(CO)[C@@H](O)C(=O)NCCC(=O)NCCSSCCNC(=O)CCNC(=O)[C@H](O)C(C)(C)CO`, for which the activity, negative = cell killing in assay [1] (setting [2]) was -16.4%; in assay [1] (setting [3]), -15.1%; in assay [1] (setting [4]), -16.6%; in assay [1] (setting [5]), -15.9%. The Potency result in the assay on astro was “inactive”.
As for `CC(C)(CO)[C@@H](O)C(=O)NCCCC(=O)O`, the activity, negative = cell killing was 2.97% in assay [1] (setting [2]), -4.32% in assay [1] (setting [3]), -3.96% in assay [1] (setting [4]) and -7.77% in assay [1] (setting [5]). For the same compound, in the assay with astro, the Potency entry is “inactive”.
Regarding `CC1CS(=O)(=O)CCN1/N=C/c1ccc([N+](=O)[O-])o1` (stereo not given), the activity, negative = cell killing in assay [1] (setting [6]) is -27.2%; in assay [1] (setting [7]), -10%; in assay [1] (setting [8]) it was -29.2%; in assay [1] (setting [9]), -23%. In the assay on astro, the Potency result was “inactive”.
`CCCCC(O)c1ccccc1` (stereo not given): the activity, negative = cell killing was -4.84% in assay [1] (setting [2]), -15% in assay [1] (setting [3]), -44.5% in assay [1] (setting [4]) and 0.769% in assay [1] (setting [5]). Besides, the Potency entry with astro was “inactive”.
For the compound `CN1C(=O)OC(C)(C)C1=O`, the activity, negative = cell killing in assay [1] (setting [6]) was -9%; in assay [1] (setting [7]), 0.292%; in assay [1] (setting [8]), -3.8%; in assay [1] (setting [9]) it was -18.7%. Also, the Potency entry with astro is “inactive”.
For the compound `COC(=O)C(CN)c1c[nH]c2ccc(OC)cc12` (stereo not given), the activity, negative = cell killing in assay [1] (setting [2]) is -10.3%; in assay [1] (setting [3]) it was -14.4%; in assay [1] (setting [4]), -30.9%; in assay [1] (setting [5]) it was -0.904%. In addition, the Potency result with astro was “inactive”.
The corresponding values for `CC(=O)Oc1cccc(C(=O)O)c1OC(C)=O` are -9%, -8.06%, -12.3%, -14.6% and “inactive”.
For the compound `CC1(C)S[C@@H]2[C@H](NC(=O)C3(N)CCCCC3)C(=O)N2[C@H]1C(=O)O`, the activity, negative = cell killing in assay [1] (setting [2]) is -3.31%; in assay [1] (setting [3]), -4.88%; in assay [1] (setting [4]) it was -7.56%; in assay [1] (setting [5]), -20.1%. Moreover, the Potency entry with astro is “inactive”.
Regarding `CN[C@@H]1[C@@H](O[C@H]2O[C@H](CO)[C@@H](N)[C@H](O)[C@H]2O)O[C@H]2C[C@@H](N)[C@@H](O[C@H]3[C@H](O)[C@@H](O)[C@H](N)C[C@@H]3N)O[C@@H]2[C@@H]1O`, the activity, negative = cell killing in assay [1] (setting [6]) is -7.39%; in assay [1] (setting [7]), 0.663%; in assay [1] (setting [8]), 2.67%; in assay [1] (setting [9]) it was -16.4%. Besides, the Potency entry with astro was “inactive”.
Consider `COC(=O)[C@H]1[C@H]2C[C@@H]3c4[nH]c5cc(OC)ccc5c4CCN3C[C@H]2C[C@H](OC)[C@@H]1OC`, for which the activity, negative = cell killing was -8.25% in assay [1] (setting [2]), -1.56% in assay [1] (setting [3]) and -6.43% in assay [1] (setting [5]). Besides, in assay [1] (tumour line A), the Potency was 11.2 µM (active). In the assay with astro, the Potency result is “inactive”.
As to `O[C@@H]([C@H](O)[C@H](O)CBr)[C@H](O)CBr`, the activity, negative = cell killing was -6.4% in assay [1] (setting [2]), -10.8% in assay [1] (setting [3]), -25.7% in assay [1] (setting [4]) and 4.72% in assay [1] (setting [5]). For the same compound, the Potency result in the assay with astro was “inactive”.
In the case of `CC(=O)[C@@]1(O)CC[C@H]2[C@@H]3C=C(Cl)C4=CC(=O)[C@@H]5C[C@@H]5[C@]4(C)[C@H]3CC[C@@]21C`, the activity, negative = cell killing in assay [1] (setting [2]) was -14.4%; in assay [1] (setting [3]) it was -9.17%; in assay [1] (setting [4]), -35.1%; in assay [1] (setting [5]) it was -13.6%. The Potency result in the assay on astro is “inactive”.
On the same counts, the results for `O=P(O)(O)OC[C@H](O)CO` are -8.89%, -11.2%, -27.1%, 21.9% and “inactive”.
Turning to `CC(C)N1CCN(c2ccc(OC[C@H]3CO[C@](Cn4cncn4)(c4ccc(Cl)cc4Cl)O3)cc2)CC1`, the activity, negative = cell killing in assay [1] (setting [6]) was -6.28%. Moreover, the Potency in assay [1] (tumour line A) is 2.51 µM (active); in assay [1] (tumour line B), 14.1 µM (active); in assay [1] (tumour line D), 10 µM (active). The Potency result with astro was “inactive”.
